According to PubChem BioAssay:
Where “and” joins values, the source holds several entries; their conditions need not be identical. Equal entries are not always repeated. Calls of active or inactive are those of the source.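 The calls were made as follows, unless noted: active = inhibition at or above 50% relative to wild type and mutant plate controls; inactive = inhibition below 50%.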

Experiments:
[1] = inhibitors of TNFa-induced NFkB p65 translocation, primary screen, imaging, HUVEC, MLSMR starter and 10KST1 sets (AID 438;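 active = inhibition above 20% together with a positive visual image hit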;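 also: compound added about 3h40 before a 20 min TNFalpha stimulation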;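 as to inhibition: signal is the nuclear over cytoplasmic p65 intensity ratio per well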); conditions: HUVEC TNFa-induced p65 nuclear translocation; cell count: measured here: nuclei count (cytotoxicity indicator), at 2.08 µM; inhibition: at 2 µM, stronger effect = higher value, 0% TNFa-plus-vehicle, 100% no-TNFa wells
[2] = reduction of polyQ htt aggregates in cells – imaging, exon1htt(103Q)mCFP cells, high-content imaging, primary screen (AID 483;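 active = visual image review flags a hit and inhibition of aggregation exceeds 20%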;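 also: compound exposure lasted 3 days before fixation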;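 as to nuclei count: percent of the per-plate median nuclei count of sample wells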); conditions: exon1htt(103Q)mCFP cell line, aggregate imaging, at 2 µM; inhibition of aggregation: stronger effect = higher value; nuclei count: measured here: cell count, toxicity
[3] = endothelial E-selectin expression blockers – imaging, HUVEC, immunofluorescence, MLSMR starter and 10KST1 sets, primary screen (AID 487;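 active = visually confirmed hit in the image check and inhibition above 20%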;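 as to inhibition: signal is fraction of cell area covered by stained E-selectin grains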;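 as to nuclei count: 100% = median nuclei count of all wells on the same plate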); conditions: HUVEC TNFalpha-induced E-selectin immunofluorescence imaging, at 2 µM; inhibition: stronger effect = higher value; nuclei count: measured here: cell number, toxicity
[4] = Primary imaging screen for DUSP6 inhibitors that restore phospho-Erk in transfected HeLa cells, chemical complementation (AID 609;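 active = compounds giving at least 50% inhibition in the cell-based MKP-3 phosphatase rescue imaging test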;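 as to inhibition: phospho-Erk level distribution per well compared with pooled transfected vehicle control wells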); conditions: HeLa MKP-3 transfected, phospho-Erk imaging KS statistic, at 10 µM, cells stimulated with TPA for 15 min
[5] = molecular target: Dual specificity protein phosphatase 6 (Homo sapiens) (UniProt Q16828); experiment: as above; conditions: HeLa MKP-3 transfected, phospho-Erk imaging KS statistic; at 10 µM; stronger effect = higher value; cells stimulated with TPA for 15 min
Chain of Dual specificity protein phosphatase 6 (Homo sapiens) (Q16828 whole entry, looked up): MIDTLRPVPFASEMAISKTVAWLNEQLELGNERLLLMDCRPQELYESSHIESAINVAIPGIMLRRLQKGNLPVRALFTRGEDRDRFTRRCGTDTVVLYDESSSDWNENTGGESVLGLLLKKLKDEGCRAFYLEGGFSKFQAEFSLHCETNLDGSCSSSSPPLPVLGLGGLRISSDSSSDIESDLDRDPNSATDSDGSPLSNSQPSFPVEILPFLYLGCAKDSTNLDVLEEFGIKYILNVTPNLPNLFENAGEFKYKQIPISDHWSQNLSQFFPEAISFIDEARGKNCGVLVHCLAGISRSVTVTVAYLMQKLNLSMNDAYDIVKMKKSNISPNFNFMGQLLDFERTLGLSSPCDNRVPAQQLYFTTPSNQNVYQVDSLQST

[6] = molecular target: Voltage-gated potassium channel subunit beta-2 (Rattus norvegicus) (UniProt P62483); experiment: inhibitors of rat Kvbeta2 reductase activity – biochemical, NADPH fluorescence, primary screen (AID 622;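 active = fluorescence slope higher than the sample average by over 3 SD, cut at about -0.22 in these data, passing the limit was not always enough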;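 also: slope of raw intensity against log time taken from 70 to 1610 s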); conditions: recombinant KvBeta, 4-cyanobenzaldehyde reduction, at 10 µM, stronger effect = higher value
Chain of Voltage-gated potassium channel subunit beta-2 (Rattus norvegicus) (P62483 whole entry, looked up): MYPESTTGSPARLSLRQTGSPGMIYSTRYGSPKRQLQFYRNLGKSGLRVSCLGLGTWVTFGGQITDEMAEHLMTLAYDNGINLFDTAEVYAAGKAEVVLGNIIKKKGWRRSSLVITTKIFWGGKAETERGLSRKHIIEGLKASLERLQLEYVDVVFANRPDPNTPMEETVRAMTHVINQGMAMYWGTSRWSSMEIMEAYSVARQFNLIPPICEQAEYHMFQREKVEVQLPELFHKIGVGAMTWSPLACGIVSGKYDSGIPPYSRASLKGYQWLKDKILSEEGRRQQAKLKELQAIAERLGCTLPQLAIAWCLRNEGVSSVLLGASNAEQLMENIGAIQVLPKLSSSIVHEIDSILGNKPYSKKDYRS

[7] = molecular target: Voltage-gated potassium channel subunit beta-2 (Rattus norvegicus) (UniProt P62483); experiment: enhancers of rat Kvbeta2 NADPH turnover – biochemical, NADPH fluorescence, primary screen (AID 623;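 active = NADPH fluorescence slope more negative than the mean of all samples by about 3 SD, 99.7% confidence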;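 also: fluorescence intensity change per second fitted from 20 to 320 s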); conditions: Recombinant KvBeta, NADPH fluorescence decrease slope, 10 min; at 10 µM; stronger effect = lower value
[8] = molecular target: Alpha-2C adrenergic receptor (Homo sapiens) (UniProt P18825); experiment: compounds altering alpha2C-coupled GIRK flux – cell-based, HEK293 alpha2C/GIRK1/2, thallium flux, primary screen (AID 624;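 active = fluorescence slope after compound addition differing from the mean of all screened samples at 99.7% confidence, in either direction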;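 also: slope of fluorescence ratio to pre-addition baseline per second over 15 to 24 s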); conditions: thallium flux BTC fluorescence, at 10 µM, actives lie on both sides
Chain of Alpha-2C adrenergic receptor (Homo sapiens) (P18825 whole entry, looked up): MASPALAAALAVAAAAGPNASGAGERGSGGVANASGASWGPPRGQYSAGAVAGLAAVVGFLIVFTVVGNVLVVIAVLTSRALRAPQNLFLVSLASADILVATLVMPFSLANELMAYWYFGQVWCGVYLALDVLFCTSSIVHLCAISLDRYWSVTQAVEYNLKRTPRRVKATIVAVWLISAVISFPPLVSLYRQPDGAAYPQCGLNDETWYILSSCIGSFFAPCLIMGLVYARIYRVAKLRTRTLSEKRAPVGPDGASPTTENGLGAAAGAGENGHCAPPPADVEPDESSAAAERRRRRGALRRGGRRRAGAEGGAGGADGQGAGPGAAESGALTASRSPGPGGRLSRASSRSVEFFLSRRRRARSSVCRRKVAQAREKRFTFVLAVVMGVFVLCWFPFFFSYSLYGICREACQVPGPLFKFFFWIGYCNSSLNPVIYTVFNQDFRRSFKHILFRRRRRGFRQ

[9] = inhibitors of larval lipid processing in zebrafish, primary screen, whole organism, PED6 fluorescence, gall bladder and intestine (AID 686;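 active = a full or partial loss of lipid-probe fluorescence in the fish gall bladder, intestine or both, judged by eye; inactive = no fluorescence loss, or compound toxic to the fish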;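 also: larvae 5 to 7 days old with five fish per well; signal comes from phospholipase A2 cleavage of quenched PED6 carried via bile; overnight exposure to compound and PED6 before scoring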); conditions: Zebrafish larvae PED6 lipid processing, fluorescence scoring; screened at 20 µM (by protocol)
[10] = loss of swimming-algae plug formation – whole organism, Chlamydomonas reinhardtii, WT vs cilia-less mutant, absorbance, 96-well, primary screen (AID 463189); conditions: Chlamydomonas reinhardtii gravitaxis, OD600 absorbance, 2 days; at 10 µM; stronger effect = higher value;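 also: 0% = wild type cc124 cells in DMSO and 100% = ciliumless bld1 mutant cells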
[11] = blockers of RIG-like receptor reporter activation – cell-based, Sendai virus stimulus, luciferase, 10K MLSCN set, TLR/RLR signaling modifier project, primary screen (AID 602276;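 active = inhibition at or above 50% at 10 µM; inactive = inhibition below 50%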;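 also: firefly luciferase from ISG56 promoter only with Renilla not read in this screen; 0% = Sendai virus plus DMSO and 100% = medium plus DMSO without virus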); conditions: HEK293 RL24 IRF3 luciferase reporter, at 10 µM, stronger effect = higher value
[12] = TLR3 IRF3 reporter activation blockers – cell-based, poly I:C stimulus, luciferase, 10K MLSCN set, primary screen (AID 602277;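 active = inhibition of the reporter signal at or above 50%; inactive = inhibition below 50%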); conditions: HEK293-TLR3 RL24 IRF3 luciferase reporter, at 10 µM, stronger effect = higher value
[13] = measured here: cell density z-score
[14] = measured here: nuclear c-Myc green intensity z-score
[15] = measured here: nuclear pErk red intensity z-score, stronger effect = higher value

Row | Compound | cell count [1] | inhibition [1] | inhibition of aggregation [2] | nuclei count [2] [%] | inhibition [3] | nuclei count [3] | z-score [4, 13] | z-score [4, 14] | z-score [4, 15] | inhibition [5] | fluorescence slope [6] | NADPH fluorescence slope [7] | slope [8] | outcome [9] | inhibition [10] | inhibition [11] | inhibition [12]
1 | Clc1ccc(Cl)c(-c2ccc(/C=N/c3ncn[nH]3)o2)c1 | 439 | -0.4% (inactive) | 6.2% (inactive) | 104 | -127% (inactive) | 122% | -0.606 | -0.195 | 1.4 | -4.27% (inactive) | -0.438 (inactive) | -5.6e-05 (inactive) | 0.0057 (inactive) | inactive | 73.7% (active) | 13.4% (inactive) | 18.3% (inactive)
2 | COC1=CC(=O)CC(C)C12Oc1c(Cl)c(OC)cc(OC)c1C2=O (stereo not drawn) | 555 | -5% (inactive) | 6.9% (inactive) | 105 | -16.1% (inactive) | 122% | -1.48 | -1.27 | 1.79 | -8.38% (inactive) | -0.459 (inactive) | -3.3e-05 (inactive) | 0.00463 (inactive) | inactive | -7.52% (inactive) | 22.1% (inactive) | 38.6% (inactive)
3 | CCCCCCCCCCCCCCCC(O)C(N)CO (stereo not drawn) | 586 | 0.2% (inactive) | -17.4% (inactive) | 104 | -75.6% (inactive) | 122% | 0.584 | 2.76 | 2.96 | 25.1% (inactive) | -0.485 (inactive) | -6.4e-05 (inactive) | 0.00528 (inactive) | inactive; toxic | 61% (active) | 18.8% (inactive) | 4.1% (inactive)
4 | Nc1nnc(-c2cccc(Cl)c2Cl)c(N)n1 | 697 | -8.4% (inactive) | 2.2% (inactive) | 112 | -39.9% (inactive) | 139% | -0.0756 | -0.0257 | 1.16 | 1.48% (inactive) | -0.527 (inactive) | -7.1e-06 (inactive) | 0.00578 (inactive) | inactive | -6.28% (inactive) and 7.36% (inactive) | -2.35% (inactive) | 13.8% (inactive)
5 | CCN(CC)CCNC(=O)c1cc(Cl)c(N)cc1OC | 552 | -4.5% (inactive) | 5.6% (inactive) | 106 | -17.3% (inactive) | 120% | 0.156 | -0.776 | 0.343 | -0.493% (inactive) | -0.444 (inactive) | 4.3e-05 (inactive) | 0.00461 (inactive) | inactive | 8.75% (inactive) and -3.64% (inactive) | -8.87% (inactive) | 30.5% (inactive)
6 | CCN(CCCCOC(=O)c1ccc(OC)c(OC)c1)C(C)Cc1ccc(OC)cc1 (stereo not drawn) | 635 | -4.8% (inactive) | -7.1% (inactive) | 96.1 | -106% (inactive) | 138% | 0.515 | -0.208 | -0.515 | 9.37% (inactive) | -0.488 (inactive) | -7.4e-05 (inactive) | 0.00442 (inactive) | inactive | 55.2% (active) | -44.7% (inactive) | 57.4% (active)
7 | CC(=O)Nc1ccccc1O | 675 | 0.8% (inactive) | 14.1% (inactive) | 106 | -84.6% (inactive) | 121% | -0.0756 | 0.873 | -0.0939 | 7.39% (inactive) | -0.439 (inactive) | -5.7e-05 (inactive) | 0.00449 (inactive) | inactive | -2.47% (inactive) | 13.6% (inactive) | 37.8% (inactive)
8 | CCSC(SCC)[C@H](O)[C@@H](O)[C@H](O)[C@H](O)CO | 619 | -2.2% (inactive) | -0.2% (inactive) | 107 | -75.4% (inactive) | 116% | -0.857 | -0.361 | -0.437 | -4.44% (inactive) | -0.451 (inactive) | 1.5e-05 (inactive) | 0.00559 (inactive) | inactive | -8.68% (inactive) | 10.6% (inactive) | 28.3% (inactive)
9 | c1ccc(Cc2nnc3n2CCCCC3)cc1 | 427 | -7.4% (inactive) | 0.9% (inactive) | 104 | -122% (inactive) | 114% | -1.13 | -0.00465 | -0.441 | -0.608% (inactive) | -0.55 (inactive) | -4.5e-05 (inactive) | 0.0052 (inactive) | inactive | 22.9% (inactive) | 13.8% (inactive) | 22.9% (inactive)
10 | Cn1nnc2c(sc3nc(N4CCOCC4)c4c(c32)CCCC4)c1=O | 611 | -5.6% (inactive) | 21.6% (inactive) | 109 | -120% (inactive) | 114% | 3.22 | -0.738 | -2.88 | 28.6% (inactive) | -0.348 (inactive) | -2.4e-05 (inactive) | 0.00477 (inactive) | inactive | -8.88% (inactive) | -5.47% (inactive) | -2.11% (inactive)
11 | O=C(C1CCCCC1)N1CC(=O)N2CCc3ccccc3C2C1 (stereo not drawn) | 552 and 561 | -7.7% (inactive) and -4.1% (inactive) | 16.2% (inactive) | 109 | -103% (inactive) and -50.4% (inactive) | 115% and 103% | -1.12 and -0.574 | 0.266 and 0.927 | -0.413 and -1.5 | 1.48% (inactive) and 1.9e-07% (inactive) | -0.447 (inactive) and -0.51 (inactive) | 2.3e-05 (inactive) and -4.3e-06 (inactive) | 0.00517 (inactive) and 0.00493 (inactive) | inactive | 6.15% (inactive) and -13.5% (inactive) and -10.9% (inactive) | 8.76% (inactive) | 17.3% (inactive)
12 | CO[C@H]1C=CO[C@@]2(C)Oc3c(C)c(O)c4c(O)c(c(C=NN5CCN(C)CC5)c(O)c4c3C2=O)NC(=O)C(C)=CC=C[C@H](C)[C@H](O)[C@@H](C)[C@@H](O)[C@@H](C)[C@H](OC(C)=O)[C@@H]1C | 652 | -3.9% (inactive) | -21% (inactive) | 108 | -93.2% (inactive) | 125% | -0.406 | 1.71 | 0.381 | 13.3% (inactive) | -0.556 (inactive) | 4.3e-06 (inactive) | 0.00466 (inactive) | inactive | 10.8% (inactive) | 33.7% (inactive) | 49.7% (inactive)
13 | COc1ccc(-n2c(SCC(N)=O)nc3sc4c(c3c2=O)CCN(C)C4)cc1 | 537 | -5.6% (inactive) | 32% (inactive) | 58 | -51.4% (inactive) | 134% | -0.15 | 1.95 | -0.53 | -2.69% (inactive) | -0.305 (inactive) | -1.8e-06 (inactive) | 0.00454 (inactive) | inactive | -8.09% (inactive) | -4.01% (inactive) | 0.612% (inactive)
14 | COc1cc(N2C(=O)CSC23C(=O)Nc2ccccc23)cc(OC)c1OC (stereo not drawn) | 512 | -13.1% (inactive) | -13.9% (inactive) | 99.6 | -26.2% (inactive) | 105% | -0.126 | -0.03 | 0.793 | 1.6e-07% (inactive) | -0.342 (inactive) | 6.8e-06 (inactive) | 0.00524 (inactive) | inactive | 24.8% (inactive) | 2.33% (inactive) | 10.8% (inactive)
15 | C[N+](C)(C)CCOP(=O)([O-])OC[C@H](O)CO | 713 | -2.4% (inactive) | -22.9% (inactive) | 105 | -60.7% (inactive) | 109% | 0.542 | 0.427 | -0.871 | 15.3% (inactive) | -0.472 (inactive) | -5.7e-05 (inactive) | 0.00513 (inactive) | inactive | 27.2% (inactive) | -4.92% (inactive) | -2.18% (inactive)
16 | C[C@@H]1C[C@H]2[C@@H]3CCC4=CC(=O)C=C[C@]4(C)[C@@]3(F)[C@@H](O)C[C@]2(C)[C@H]1C(=O)CO | 647 | -8.8% (inactive) | 0% (inactive) | 59.5 | -68% (inactive) | 134% | 1.14 | 0.339 | -1.14 | 31.1% (inactive) | -0.536 (inactive) | -9.8e-05 (inactive) | 0.00544 (inactive) | inactive | 4.88% (inactive) | -17.5% (inactive) | -9.26% (inactive)
17 | COC(=O)CSc1nc2sc3c(c2c(=O)n1C1CCCCC1)CCN(C)C3 | 390 | -4.4% (inactive) | -16% (inactive) | 102 | -127% (inactive) | 140% | -0.811 | -0.963 | 1.03 | -8.59% (inactive) | -0.289 (inactive) | 2e-05 (inactive) | 0.00385 (inactive) | inactive | 14.6% (inactive) | 15.7% (inactive) | 38.9% (inactive)
18 | NC(=O)N1c2ccccc2C=Cc2ccccc21 | 639 | -4.6% (inactive) | -10.6% (inactive) | 110 | -55.6% (inactive) | 127% | -0.0512 | 0.625 | -1.48 | 15.3% (inactive) | -0.492 (inactive) | -4.6e-05 (inactive) | 0.00463 (inactive) | inactive | 5.34% (inactive) and 20.1% (inactive) | 7.49% (inactive) | 22.1% (inactive)
19 | Cc1c(OCC(F)(F)F)ccnc1CS(=O)c1nc2ccccc2[nH]1 (stereo not drawn) | 654 | 0.3% (inactive) | 8.2% (inactive) | 77.3 | -74.2% (inactive) | 98.2% | 1.3 | -0.826 | -0.353 | 14.6% (inactive) | -0.466 (inactive) | -3.7e-05 (inactive) | 0.00411 (inactive) | inactive | -14.9% (inactive) and -4.97% (inactive) | -45.4% (inactive) | -64.9% (inactive)
